Bioassay records deposited in PubChem by Broad Institute.
PfHsp40 rescue = rescue of PfHsp40-mediated yeast toxicity | S. cerevisiae expressing PfHsp40, growth rescue, ATP luminescence | growth rescue, % at 12.5 µM | 340,000 tested, 0.68% active | AID 504582; in the data active = growth rescue above about 28%, passing the limit was not always enough; inconclusive = no clear call, values can overlap the other calls;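 also: yeast W303a lacking pdr1 and pdr3 grown in galactose medium; growth measured after three days at 30 °C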
FadD28 binding = inhibitors of Mycobacterium tuberculosis FadD28 bisubstrate binding. FadD28 bisubstrate probe binding, fluorescence polarization. inhibition, % at 12.5 µM. 360,000 tested, 0.22% active; in the data active = inhibition above about 8.5%, passing the limit was not always enough; inconclusive = no clear call, values can overlap the other calls
Mtb BioA inh = BioA (M. tuberculosis) enzyme inhibition. purified M. tuberculosis BioA enzyme, plate reader. inhibition, % at 9.99 µM. 360,000 tested, 0.096% active; in the data active = inhibition above about 40%; inconclusive = no clear call, values can overlap the other calls
TcdB inh = blocks C. difficile toxin B glycohydrolase activity | P18177 | inhibition, % at 9.99 µM | AID 652162 | 350,000 tested, 0.24% active | TcdB glycohydrolase enzymatic assay, plate reader; in the data active = inhibition above about 10%
PrP 5UTR inh = suppresses PrP 5' UTR mRNA reporter expression; cell-based PrP 5' UTR mRNA reporter, plate reader; inhibition, % (test concentration not listed); 340,000 tested, 0.35% active; AID 488862; in the data active = inhibition above about 52%; also: 0 = median of the neutral control wells
* hit, by the source's call; ? = inconclusive; . = not tested or not shown. In the library only some 1.1% were active in any assay of this set; here they are far more common.

SMILES	PfHsp40 rescue	FadD28 binding	Mtb BioA inh	TcdB inh	PrP 5UTR inh
CCOC(=O)c1sc(=S)n(-c2cc(OC)ccc2OC)c1N	200.5*	-1.5	.	.	-25.6
Cc1ccc(S(=O)(=O)N2CCCC(C(=O)N3CCN(c4ccccc4)CC3)C2)cc1 (centres undefined)	73.6*	-1.6	0.6	-0.9	-5.8
NC1=C(Cl)C(=O)c2ccccc2C1=O	-0.9	0.2	.	0.3	-25.3
CC(=O)N(C)C[C@@H]1Oc2cc(/C=C/c3ccccc3)ccc2S(=O)(=O)N([C@H](C)CO)C[C@@H]1C	.	.	3.5	12.6*	.
CCN1CC(CNCc2cn(-c3ccc(OC)cc3)nc2-c2ccccc2Cl)CC1=O (centres undefined)	0.5	-6.2	.	10.6*	-16.2
COc1ccc2[nH]c3c(=O)n(CCCCC(=O)NCCN4CCCC4)c(=S)[nH]c3c2c1	-2.1	-2.4	-0.4	11.0*	-9.4
CCCCCCCn1c(=O)c(C(=O)OC)c(N)c2ccccc21	245.0*	-7.6	0.5	1.9	-19.5
Cc1nc(N)sc1C(=O)N/N=C/c1ccccc1[N+](=O)[O-]	.	-0.9	-3.9	-0.1	.
Nc1cc(N)cc(C(=O)OCC(=O)Nc2cc(S(=O)(=O)N3CCCCC3)ccc2Cl)c1	-0.9	-5.4	-1.1	11.0*	-11.0
O=c1c2ccc(Cl)cc2[nH]c(=S)n1-c1cccnc1	0.7	-1.9	.	10.4*	-25.5
CC(=NNC(=S)N1CCCCC1)c1ccccn1	.	-2.3	.	0.5	.
COc1cc(S(=O)(=O)NC2CCCCC2)ccc1Cl	91.1*	-0.8	-0.1	.	12.1
COc1ccc(NC(=O)Nc2cccc3c2O[C@@H](CN(C)S(=O)(=O)c2ccc(Cl)cc2)[C@@H](C)CN([C@H](C)CO)C3=O)cc1	.	.	-1.6	-0.2	.
CCCCCCOC(=O)CCn1[nH]c(=O)c2ccccc2c1=O	136.4*	2.3	-2.0	.	-6.0
CCOC(=O)N1CCN(c2cc(=O)n(-c3ccc(OC)cc3)c(=O)[nH]2)CC1	0.9	-2.0	-1.6	.	-17.0
CCCNC(=O)NC[C@@H]1[C@@H](c2ccc(C3=CCCC3)cc2)[C@H](CO)N1C(C)=O	.	.	8.0	.	.
COc1ccc(S(=O)(=O)Nc2cccc3c2O[C@@H](CN(C)C(=O)Nc2ccc(F)cc2)[C@H](C)CN([C@@H](C)CO)C3=O)cc1	.	.	-1.6	-0.6	.
CCCCCCCCCCCCCCCC(O)C[N+](C)(C)CCO (centres undefined)	8.3	34.8*	.	1.2	4.1
O=C(C[C@H]1C=C[C@@H](NC(=O)CCN2CCCCC2)[C@@H](CO)O1)Nc1ccc(-c2ccccc2)cc1	.	.	2.6	0.7	.
Cc1cnc([N+](=O)[O-])n1CCOC(=O)c1cccc(F)c1	-2.7	-1.1	-0.1	-0.9	4.3
Oc1c(Cl)cc(Cl)cc1/C=N/NC(=S)NC1CC2C=CC1C2 (centres undefined)	132.5*	?	-0.3	1.7	2.6
COc1ccc2c(c1)OC[C@H]1[C@H]2N2C(=O)c3cc(Br)ccc3NC(=O)[C@@]2(C)[C@H]1c1ccccc1	333.3*	-6.7	-0.3	.	-6.9
COc1cc(OC)c2c(O)c3c(c(-c4c5c(c(O)c6c(OC)cc(OC)cc46)CO[C@@H](C)[C@H]5O)c2c1)[C@H](O)[C@H](C)OC3	-0.1	10.2*	-4.1	.	-6.9
S=C(NCc1ccco1)Nc1ccc(Cl)c(Cl)c1	36.2*	-4.8	0.1	0.5	-11.2
C[C@H](CO)N1C[C@H](C)[C@@H](CN(C)S(=O)(=O)c2cccc(F)c2)Oc2ncc(C#CC3CCCC3)cc2C1=O	.	.	1.0	-0.5	.
SMILES	PfHsp40 rescue	FadD28 binding	Mtb BioA inh	TcdB inh	PrP 5UTR inh
COc1cccc(CNC(=O)COc2ccc(C(=O)c3ccccc3)cc2)c1	499.3*	-2.1	1.3	0.9	-29.8
CCCCC(=O)NC(c1ccco1)c1cc(Cl)c2cccnc2c1O (centres undefined)	359.7*	-0.6	.	1.6	-7.5
CC(C)(C)C(O)C(Cc1ccccc1Cl)n1cncn1 (centres undefined)	275.7*	-1.4	-1.2	0.0	-1.5
Nc1ccc2c(c1)[nH]c(=O)c1ccccc12	0.6	-2.5	.	1.9	-8.9
COc1ccc(/C=C2\SC(=O)NC2=S)cc1OC	143.2*	2.1	-6.0	-1.1	-17.7
CCN(CC)c1ccc(C=C2C(=O)OC3(CCCCC3)OC2=O)cc1	0.1	-3.4	.	2.6	-10.7
FC(F)(F)Sc1ccc(NC(=S)NCc2ccccc2)cc1	147.9*	1.1	0.5	0.9	-8.2
COC1CCC(OC2CC(C3(C)CCC4(CC(O)C(C)C(C(C)/C=C(\C)C(=O)C(C)CC(C)C(=O)O)O4)O3)OC3(OC(C4OC(O)(CO)C(C)CC4C)CC3C)C2C)OC1C (centres undefined)	219.6*	3.0	.	-4.7	31.1
C[C@H]1CN([C@@H](C)CO)C(=O)c2cc(NC(=O)Cc3cn(C)c4ccccc34)ccc2O[C@H]1CN(C)S(C)(=O)=O	.	.	2.7	-0.2	.
CN(C)c1ccc2cc(S(=O)(=O)O)cc(O)c2c1	2.8	19.3*	-4.6	-9.6	3.4
CN(C)CCNC(=O)c1onc(CSc2ccc(F)c(F)c2)c1C(=O)NCCN(C)C	-1.2	-0.6	-4.3	-2.0	8.1
O=C(C[C@H]1CC[C@H](NC(=O)C2CCOCC2)[C@H](CO)O1)Nc1nccs1	.	.	-1.9	0.5	.
Cc1cc(C)c2nc(NNC(=O)c3ccc(S(=O)(=O)N4CCCCC4)cc3)sc2c1	-0.3	1.2	-0.2	-1.9	-23.9
O=C(NCCc1nc2ccccc2[nH]1)c1cccc(Br)c1	-0.6	-2.3	0.0	0.5	-13.4
O=[N+]([O-])c1ccc(S(=O)Cc2ccccc2)c([N+](=O)[O-])c1 (centres undefined)	253.2*	0.1	.	0.4	-30.9
Fc1ccc(-n2nnc(-c3cccnc3)n2)cc1	-1.0	0.9	2.7	-5.7	-45.4
COc1cc(/C=C2\SC(=S)N(CCCCC(=O)O)C2=O)ccc1OS(=O)(=O)c1ccc(C)cc1	-0.7	24.3*	3.9	0.0	-17.6
O=C(NC(=S)NCc1ccccc1)c1cccnc1	0.5	-2.8	5.0	15.8*	-32.2
COc1cccc(NCc2cc(=O)oc3cc(-c4ccccc4)c(O)cc23)c1	-0.2	24.2*	.	.	-27.3
O=C(O)c1ccc(-n2nnc3ccccc32)c([N+](=O)[O-])c1	0.5	-1.9	-0.4	13.6*	-18.8
COc1cc(-c2nc3ccccn3c2N)ccc1O	0.7	0.6	0.0	0.9	0.8
Cc1ccc([N+](=O)[O-])cc1-c1ccc(/C=C(\C#N)c2[nH]nc(N)c2C#N)o1	0.0	9.4*	-2.3	1.6	-38.5
COc1cccc(CNC(=O)Cc2ccc(-c3ccccc3)cc2)c1	3.4	-5.4	-1.7	-0.2	-11.0
COc1ccc(-c2cc(C(=O)N3CCN(S(=O)(=O)c4ccccc4)CC3)[nH]n2)cc1	1.2	-0.6	-0.9	1.2	-20.3
O=C(COC(=O)c1cccc(NS(=O)(=O)c2ccc(F)c(F)c2)c1)NC(=O)NC1CCCCC1	2.5	31.7*	1.8	.	-14.9
